# Screening data: PubChem BioAssay, National Center for Advancing Translational Sciences (NCATS)
# KinaseGlo FLuc: blocks Kinase-Glo luciferase, a counter-screen artifact | Q27757 | Kinase-Glo luciferase, ATP luminescence, 8 min | Potency, µM (doses to about 38.3 µM), inactives show at the highest dose activity change, negative = inhibition, hits mostly inhibitors | actives 0.28% (n = 200,000) | AID 1379; further: on the % scale 0 is the no-effect control and ±100 the full control effect; nearly all actives have a fitted effect of over 60% in size
#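 Recombinant Kinase-Glo luciferase, 10 uM ATP (linear range), luciferin; imidazole pH 7.2 / KCl / MgCl2 / Tween / BSA buffer; 8 min RT; luminescence.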
# NPC1 promoter act: activators of NPC1 promoter; actives 2.4% (n = 320,000); Potency, µM (titrated, usually from 9.22 µM), without a hit: top-dose activation, hits mostly activators; Huh7 NPC1 promoter luciferase reporter, 24 h; further: % of control where 0% means no effect; nearly all actives have a fitted effect of over 60% in size
#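 In 1536-well qHTS, Huh7 cells harboring an NPC1 promoter–luciferase construct received compound for 24 h; activation was quantified by luminescence following luciferase reagent addition.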
# SMN2 splice up: increases expression of the SMN2 splice variant; HEK293 SMN2-luciferase splicing reporter, luminescence, 30-36 h; actives 2.8% (n = 210,000); AID 1458; Potency, µM (top dose mostly 46.1 µM), inactives show at the highest dose activity change, positive = activation, usual class: activators; further: % of control where 0% means no effect; nearly all actives have a fitted effect of over 55% in size
#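 HEK293 cells carry an SMN2 minigene-luciferase reporter in which exon 7 inclusion puts luciferase in frame. Cells were seeded at 2000 cells/well, attached for 10-12 hours, then exposed to compounds for 30-36 hours at 37C before ONE-Glo luminescence.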
# ELG1 genotoxic: inducers of genotoxicity in HEK293T ELG1-luciferase cells; HEK293T ELG1-luciferase reporter, luminescence, 16 h; Potency, µM (top dose mostly 46 µM), without a hit: at the top dose activity change, positive = activation, usual class: activators; actives 1.3% (n = 330,000); further: % of control where 0% means no effect; nearly all actives have a fitted effect of over 60% in size
#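 Screening used a luciferase reporter fused to human ELG1 in HEK293T cells. Luminescence was read on a CCD plate imager after 16 hr exposure and 30 min ONE-Glo incubation.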
# Rab9 promoter act: activates the Rab9 promoter. Huh7 Rab9 promoter-luciferase reporter, luminescence, 24 h. Potency, µM (doses to about 9.22 µM), inactives show at the top dose activation, negative = inhibition, most hits filed as activators. actives 2.8% (n = 320,000). AID 485297; further: % of control where 0% means no effect; nearly all actives have a fitted effect of over 60% in size
#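 Luminescence from Amplite-detected luciferase (10 minutes, ambient) reports Rab9 promoter activation. Before that, stable Rab9-luciferase Huh7 cells (1500/well, reduced-serum OP-MEM I plus 10% FBS) were exposed to compound for 24 hours at 37C.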
# FLuc modulator: inhibits or activates purified firefly luciferase, miR-21 counter-screen. P08659. purified FLuc, Km substrates, luminescence inhibition. Potency, µM (top dose mostly 57.5 µM), for inactives: at the top dose activity change, negative = inhibition, most hits filed as inhibitors. actives 6.9% (n = 360,000);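 further: plate controls were vehicle for no effect and reference inhibitor for full effect; nearly all actives have a fitted effect of over 55% in size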
# Target sequence (P08659 whole entry, looked up): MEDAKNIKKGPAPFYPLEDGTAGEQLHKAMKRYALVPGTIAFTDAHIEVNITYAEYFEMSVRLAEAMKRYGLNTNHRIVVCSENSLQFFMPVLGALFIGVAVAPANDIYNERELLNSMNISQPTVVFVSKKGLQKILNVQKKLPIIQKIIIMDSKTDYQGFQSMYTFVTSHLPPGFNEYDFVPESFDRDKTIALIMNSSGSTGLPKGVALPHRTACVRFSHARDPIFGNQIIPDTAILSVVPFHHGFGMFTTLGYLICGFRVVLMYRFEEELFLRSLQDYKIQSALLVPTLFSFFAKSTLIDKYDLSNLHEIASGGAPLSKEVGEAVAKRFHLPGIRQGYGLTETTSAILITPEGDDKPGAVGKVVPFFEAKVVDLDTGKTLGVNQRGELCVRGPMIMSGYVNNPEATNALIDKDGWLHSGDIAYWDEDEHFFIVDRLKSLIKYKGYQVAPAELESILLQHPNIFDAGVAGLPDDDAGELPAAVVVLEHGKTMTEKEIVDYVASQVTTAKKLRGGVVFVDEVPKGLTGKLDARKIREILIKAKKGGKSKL
#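 Purified P. pyralis luciferase (10nM final) with 10uM D-luciferin and 10uM ATP (Km levels) in 50mM Tris acetate pH 7.5, 10mM Mg acetate, 0.01% Tween-20, 0.05% BSA; qHTS 6-point titration, ~60 µM downward; luminescence read.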
# Numbers without * were called inactive; ? = inconclusive; / = not tested or not shown; [ ] = another dose, or the depositor's remark. Only some compounds are listed: those with a hit (about 7.5% of all), similar ones and a draw of the others. The call rests on the fitted dose curve; in most records, active means well fitted curve in the direction sought with a large enough effect; inconclusive means small, poorly fitted or top-dose-only effect, or another doubt; inactive means no such curve, though single readings can be large; an effect the other way counts as inactive or inconclusive. Potency means the concentration at half of the fitted maximal effect.
SMILES,KinaseGlo FLuc,NPC1 promoter act,SMN2 splice up,ELG1 genotoxic,Rab9 promoter act,FLuc modulator
CC(C)CNC(=S)N1CCN(c2nc(-c3ccc(Cl)cc3)cs2)CC1,/,-9%,/,-7%,-1%,-3%
CCCNC(=O)COc1coc(CN2CCN(c3ccccc3OC)CC2)cc1=O,/,-2%,/,0%,-3%,0%
O=C(Nc1cnc2ccccc2c1)N1CCCCC1,-6%,1.3µM*,14µM*,?,1.3µM*,9.5µM*
CC(C)Oc1ccccc1-c1nc(SCC(=O)c2ccc(F)cc2)n[nH]1,/,/,0%,/,/,-13%
O=C(OCC(=O)c1ccc(Cl)s1)c1ccc(CO)cc1,/,0%,/,-1%,0%,21µM*
COc1ccc(Nc2nc(NN)nc(Nc3ccc(OC)cc3)n2)cc1,/,6%,/,-9%,-5%,11µM*
Cc1sc2nc(-c3ccncc3)[nH]c(=O)c2c1-c1ccccc1,1%,1%,-5%,6%,-12%,-14%
COc1ccc(NCc2nc3ccccc3n2CCOc2ccc(C)cc2)cc1,2%,16%,-23%,?,14%,?
COC(=O)C1=NN(C(=O)c2cccc(Br)c2)C(O)(c2ccc(Cl)cc2)C1 (stereo unspecified),/,-1%,/,4%,-4%,11µM*
O=C(Nc1ccc(NC(=O)c2ccc(Cl)cc2Cl)cc1)c1cccs1,/,-3%,/,15%,5%,-2%
C=CCn1cccc(C(=O)Nc2ccc(OC)cc2)c1=O,-14%,?,/,12%,?,?
O=C(NCc1nc2ccccc2[nH]1)c1ccco1,1%,2%,6%,20%,5%,1%
C=C(C)COc1ccc(-c2n[nH]c(C)c2-c2ccc(OC)c(OC)c2)c(O)c1,/,-20%,/,5%,-24%,-4%
COc1ccc(/C=C/C(=O)Nc2nc(-c3cccs3)ns2)cc1,/,/,/,/,/,-6%
O=C(NCC1COc2ccccc2O1)c1cc2ccccc2o1 (stereo unspecified),-1%,8%,23%,16%,6%,13µM*
COCc1cc(=O)n2[nH]c(-c3ccccc3)cc2n1,-6%,16%,11%,?,22%,19µM*
CCOc1ccccc1NC(=O)CSc1nc(=O)n(CCN2CCOCC2)c2c1CCCC2,/,1%,/,3%,2%,2%
COc1ccc(CCNC(=O)Cn2nnc(-c3ccc(N4CCOCC4)cc3)n2)cc1OC,-8%,3%,?,8%,?,3µM*
Cc1ccc(-n2cc3c(=O)n(C)c(=O)n(C)c3c2)cc1C,0%,28%,3%,0%,27%,?
CCOc1ccccc1N(CC(=O)Nc1ccccc1C(=O)N1CCCC1)S(C)(=O)=O,/,-4%,/,1%,-5%,0%
Cc1ccc2c(COC(=O)C3=COCCO3)cc(=O)oc2c1,-5%,3.2µM*,?,1.8µM*,0.79µM*,0.85µM*
O=C1OC[C@H]2CCCN2C(=O)[C@@H](CC(=O)N(CCO)Cc2ccccc2)C/C=C\C[C@@H]1Cc1ccc(F)cc1,/,/,/,-6%,/,/
Cc1c(Cl)cccc1NC(=O)c1cc(-c2ccc3c(c2)OCO3)on1,/,/,-3%,/,/,-1%
Cc1ccc(Nc2nc3ccccc3n3cnnc23)cc1C,/,1.1µM*,/,10%,?,?
COc1cccc(N2CCN(CC(=O)Nc3ccccc3C(=O)NCCc3ccccc3)CC2)c1,/,3.2µM*,/,0%,3.5µM*,/
SMILES,KinaseGlo FLuc,NPC1 promoter act,SMN2 splice up,ELG1 genotoxic,Rab9 promoter act,FLuc modulator
Cc1ccc2sc(-c3ccc(NC(=O)/C=C\C(=O)O)cc3)nc2c1,-4%,?,7.1µM*,?,2.8µM*,0.95µM*
Cc1ccc(C(=O)N/N=C2\CCc3ccccc32)c(C)c1,0%,?,0.79µM*,2.3µM*,2.2µM*,4.8µM*
COc1ccc(CC(=O)N2CCN(c3ccccn3)CC2)cc1,4%,-5%,12%,0%,2%,1%
CCCn1nc(NS(=O)(=O)c2cccc3nonc23)c2cc3cc(C)ccc3nc21,/,18%,/,12%,8%,11µM*
CC1CCN(C(=O)CSc2nnc(-c3ccco3)o2)CC1,12%,2%,-7%,12%,-7%,-14%
O=C(c1ccc2c3n(nc2c1)-c1ccc(Cl)cc1CO3)N1CCOCC1,/,2µM*,/,18µM*,?,9.5µM*
O=C(N/N=C1\C(=O)c2cccc3cccc1c23)c1ccc(O)cc1,-1%,0%,23%,3%,21%,2.1µM*
